The nature of assay [1]: Drug repurposing screens with cells derived from glioblastoma tumor samples (AID 1345199). Further: nearly all actives have a fitted effect of over 40% in size. Further: potency means the concentration at half of the fitted maximal effect. On activity, negative = cell killing: on the % scale 0 is the no-effect control and ±100 the full control effect. The following applies: GBM patient neurospheres viability, ATP luminescence, 48 h. A digest of the protocol: (§1)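 Four patient lines of CD133+ GBM neurospheres were screened at several concentrations; hits were retested in those lines plus three slower-growing GBM lines, using 48-hour treatment and ATP-based viability.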

The test system of assay [2] is Tov112D. The assay is described as follows: Primary qHTS to identify gynecologic anti-cancer compounds using libraries of approved drugs and bioactive compounds (AID 1345084). Further: on the % scale 0 is the no-effect control and ±100 the full control effect; nearly all actives have a fitted effect of over 55% in size. The note with it: Gynecologic cancer cell panel viability, ATPlite luminescence, 48 h; series mostly up to 57.5 µM. A digest of the protocol: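 Cytotoxicity screen measuring ATP content by luciferase luminescence. Each compound is applied at five concentrations for 48 h at 37 C with 5% CO2.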

Assay [3] concerns astro (control astrocytes). The assay is described as follows: Drug repurposing screens with cells derived from glioblastoma tumor samples (AID 1345199). Further: nearly all actives have a fitted effect of over 40% in size. Further: potency means the concentration at half of the fitted maximal effect. On activity, negative = cell killing: on the % scale 0 is the no-effect control and ±100 the full control effect. The note with it: viability, ATP luminescence, 48 h; series mostly up to 45.9 µM. A digest of the protocol:
as §1

A short description of assay [4]: qHTS assay for small molecule activators of the human pregnane X receptor (PXR) signaling pathway (AID 720659; call rule not given here; further: 0% is about no effect). The following applies: DPX-2 HepG2 CYP3A4-luciferase, 24 h; series mostly up to 92.3 µM. Background: In qHTS, concentration-response curves come from the screen itself.
In assay [5] the target is Nuclear receptor subfamily 1 group I member 2 (Rattus norvegicus) (UniProt Q9R1A7). The assay is described as follows: qHTS assay for small molecule activators of the rat pregnane X receptor (rPXR) signaling pathway (AID 651751; call rule not given here; further: 0% is about no effect). The note with it: rPXR reporter cells, luciferase (One-Glo), 24 h.
Sequence of Nuclear receptor subfamily 1 group I member 2 (Rattus norvegicus) (Q9R1A7 whole entry, looked up): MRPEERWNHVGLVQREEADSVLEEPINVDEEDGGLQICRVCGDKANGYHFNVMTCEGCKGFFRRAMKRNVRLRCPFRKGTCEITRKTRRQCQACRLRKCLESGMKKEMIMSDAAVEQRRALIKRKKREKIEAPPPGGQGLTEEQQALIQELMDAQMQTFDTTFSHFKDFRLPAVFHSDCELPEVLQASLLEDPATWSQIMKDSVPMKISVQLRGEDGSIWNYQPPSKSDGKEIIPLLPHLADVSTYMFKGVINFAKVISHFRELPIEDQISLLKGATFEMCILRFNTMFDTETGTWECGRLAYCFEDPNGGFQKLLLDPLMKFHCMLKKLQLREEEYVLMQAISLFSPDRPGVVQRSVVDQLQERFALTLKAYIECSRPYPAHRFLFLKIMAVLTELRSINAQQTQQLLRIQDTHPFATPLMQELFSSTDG
Setting [6] is: at 21.2 µM (top of the series), tumour line B.
The mark [7] stands for this setting: at 21.2 µM (top of the series), tumour line D.
Where [8] appears, read: at 45.9 µM (top of the series), tumour line D.
[9] abbreviates: at 91.6 µM (top of the series), tumour line B.
The mark [10] stands for this setting: at 91.6 µM (top of the series), tumour line D.
[11] abbreviates: at 21.3 µM (top of the series), tumour line A.
The mark [12] stands for this setting: at 108 µM (top of the series), tumour line B.
Setting [13] is: at 108 µM (top of the series), tumour line D.
The mark [14] stands for this setting: at 45.9 µM (top of the series), tumour line B.
Setting [15] is: at 46 µM (top of the series), tumour line A.

Unmarked numbers belong to inactive results. Results filed as inconclusive are left out. The source made the active and inactive calls. Unless noted, the call rests on the fitted dose curve; in most records, active means well fitted curve in the direction sought with a large enough effect; inconclusive means small, poorly fitted or top-dose-only effect, or another doubt; inactive means no such curve, though single readings can be large; an effect the other way counts as inactive or inconclusive.

On to `COc1ccc(CN2CCNCC2)c(OC)c1OC`, for which the activity, negative = cell killing in assay [1] (setting [6]) was -2.66%; in assay [1] (setting [7]), -1.27%.
For `CCN(Cc1ccc(Cl)nc1)/C(=C/[N+](=O)[O-])NC`, the activity, negative = cell killing in assay [1] (setting [8]) was -5.99%.
Consider `CN(C)CCc1c[nH]c2cccc(O)c12`, for which the activity, negative = cell killing is -8.47% in assay [1] (setting [9]) and -23.4% in assay [1] (setting [10]).
Turning to `C[N+]1(C)[C@@H]2CC[C@H]1CC(OC(=O)C(CO)c1ccccc1)C2` (stereo not given in full), the activity, negative = cell killing is -3.94% in assay [1] (setting [7]); -14.4% in assay [1] (setting [11]); -12.5% in assay [1] (at 46.1 µM (top of the series), tumour line C).
As for `CN(C)C(=O)Oc1cc(OC(=O)N(C)C)cc(C(O)CNC(C)(C)C)c1` (stereo not given), the values for the activity, negative = cell killing in assay [1] (setting [7]) and in assay [1] (setting [11]) were -0.819% and -13.9%, respectively.
With `Clc1ccc(C(OCCN2CCCCC2)c2ccccc2)cc1` (stereo not given), the Potency in assay [1] (tumour line D) is 7.08 µM (active).
Regarding `Clc1ccc(CO/N=C(\Cn2ccnc2)c2ccc(Cl)cc2Cl)c(Cl)c1`, the Potency in assay [1] (tumour line D) was 11.2 µM (active).
As for `CN(C)CCc1c[nH]c2ccc(O)cc12`, the Potency entry in assay [2] and in assay [3] was “inactive” throughout. Further, the values for the activity, negative = cell killing in assay [1] (setting [9]) and in assay [1] (setting [10]) were -5.09% and -23.3%, respectively.
With `CCOC(=O)c1cncn1C(C)c1ccccc1` (stereo not given), the Potency result in assay [2] and in assay [3] was “inactive” in each case. Also, the activity, negative = cell killing in assay [1] (setting [6]) is 0.856%; in assay [1] (setting [7]), -20.7%.
In the case of `C[C@H](CN1CCOCC1)C(C(=O)N1CCCC1)(c1ccccc1)c1ccccc1`, the Potency result in assay [2] and in assay [3] was “inactive” in each case. For the same compound, the activity, negative = cell killing in assay [1] (setting [12]) was -15.2%; in assay [1] (setting [13]), -29.8%. Moreover, the Potency in assay [1] (tumour line A) is 35.5 µM (active).
As for `CC(Cc1ccccc1)NCc1ccccc1Cl` (stereo not given), the Potency entry in assay [2] and in assay [3] was “inactive” in each case. Besides, the activity, negative = cell killing in assay [1] (setting [14]) is -13.4%; in assay [1] (setting [8]), -38.9%. Also, the Potency in assay [1] (tumour line A) is 14.1 µM (active).
As for `C[N+]1(CCC(C(N)=O)(c2ccccc2)c2ccccc2)CCCCC1`, the Potency result in assay [2] and in assay [3] was “inactive” each time. The activity, negative = cell killing in assay [1] (setting [14]) was -5.31%; in assay [1] (setting [8]) it was -19.9%.
Consider `CCC1(c2cccc(O)c2)CCCCN(C)C1` (stereo not given), for which the Potency result in assay [2] and in assay [3] was “inactive” in each case. Also, the activity, negative = cell killing in assay [1] (setting [6]) was -5.3%; in assay [1] (setting [7]), -23.7%.
Regarding `CCC(=O)OC1(c2ccccc2)CCN(C)CC1`, the Potency result in assay [2] and in assay [3] was “inactive” each time. Further, the activity, negative = cell killing in assay [1] (setting [12]) is -0.343%; in assay [1] (setting [13]), -13.5%. Besides, the Potency in assay [1] (tumour line A) is 50.1 µM (active).
`CCC(=O)O[C@H]1CC[C@H]2[C@@H]3CCC4=CC(=O)CC[C@]4(C)[C@H]3CC[C@]12C`: the Potency entry in assay [2] and in assay [3] was “inactive” throughout. In addition, the activity, negative = cell killing in assay [1] (setting [6]) is -4.44%; in assay [1] (setting [7]) it was -24.6%. In assay [1] (tumour line A), the Potency was 14.1 µM (active). Further, the compound was called inactive in assay [4].
Consider `CNC(C)Cc1ccc2c(c1)OCO2` (stereo not given), for which the Potency entry in assay [2] and in assay [3] was “inactive” each time. The figures for the activity, negative = cell killing in assay [1] (setting [12]) and in assay [1] (setting [13]) were 0.451% and -9%, respectively. Moreover, the Potency in assay [1] (tumour line A) was 50.1 µM (active).
Regarding `CCCN(CCC)CCc1c[nH]c2ccccc12`, the Potency result in assay [2] and in assay [3] was “inactive” in each case. For the same compound, the activity, negative = cell killing is -11.3% in assay [1] (setting [9]) and -14% in assay [1] (setting [10]). Also, the Potency in assay [1] (tumour line A) was 25.1 µM (active).
For the compound `COP(=O)(OC)C(O)C(Cl)(Cl)Cl` (stereo not given), the Potency entry in assay [2] and in assay [3] was “inactive” throughout. The activity, negative = cell killing is -5.86% in assay [1] (setting [14]), -9.43% in assay [1] (setting [8]) and -20.1% in assay [1] (setting [15]). For the same compound, the max response in assay [5] was 3.3%.
For the compound `Cc1c(Cl)c(=O)oc2cc(OP(=O)(OCCCl)OCCCl)ccc12`, the Potency entry in assay [2] and in assay [3] was “inactive” in each case. For the same compound, the activity, negative = cell killing in assay [1] (setting [14]) is -10.4%; in assay [1] (setting [8]) it was -23.1%.
Turning to `CCN(CC)C(C)C(=O)c1ccccc1` (stereo not given), the Potency entry in assay [2] and in assay [3] was “inactive” each time. In addition, the activity, negative = cell killing in assay [1] (setting [14]) is -5.61%; in assay [1] (setting [8]), -24.9%; in assay [1] (setting [15]), -22.4%.
Turning to `Cc1nc2ccccc2c(=O)n1-c1ccccc1Cl`, the Potency entry in assay [2] and in assay [3] was “inactive” throughout. Further, the activity, negative = cell killing in assay [1] (setting [9]) is -7.8%; in assay [1] (setting [10]), -27.3%. In assay [1] (tumour line A), the Potency is 39.8 µM (active).
Consider `CCNc1nc(Cl)nc(NCC)n1`, for which the Potency entry in assay [2] is “inactive”. The activity, negative = cell killing in assay [1] (setting [14]) is -2.74%; in assay [1] (setting [8]), -21.4%; in assay [1] (setting [15]), -24.7%. Moreover, the max response in assay [5] was -3.28%. For the same compound, the result in assay [4] was inactive.
On to `C[C@H]1C(=O)O[C@@H]2CCN3CC=C(COC(=O)[C@](C)(O)[C@]1(C)O)[C@H]23`, for which the Potency result in assay [2] and in assay [3] was “inactive” throughout. Besides, the activity, negative = cell killing is -12.9% in assay [1] (setting [14]), -22.3% in assay [1] (setting [8]) and -27.9% in assay [1] (setting [15]). For the same compound, the max response in assay [5] was 0.678%. The outcome in assay [4] was inactive.
As to `C[N+](C)(C)CCOC(=O)C(O)(c1ccccc1)c1ccccc1`, the Potency result in assay [2] and in assay [3] was “inactive” throughout. Further, the activity, negative = cell killing in assay [1] (setting [14]) is -4.79%; in assay [1] (setting [8]), -23.3%.
On to `CC1N=C(N)OC1c1ccccc1` (stereo not given), for which the Potency entry in assay [2] and in assay [3] was “inactive” throughout. Also, the activity, negative = cell killing in assay [1] (setting [9]) is -8.97%; in assay [1] (setting [10]), -16.1%. In addition, the Potency in assay [1] (tumour line A) is 50.1 µM (active).
Take `O=C(O)CCCCCCNC1c2ccccc2CCc2ccccc21`: the Potency result in assay [2] and in assay [3] was “inactive” in each case. In addition, the activity, negative = cell killing in assay [1] (setting [14]) is 2.2%; in assay [1] (setting [8]), -6.72%.
Consider `CCOC(=O)NC(O)C(Cl)(Cl)Cl` (stereo not given), for which the Potency entry in assay [2] and in assay [3] was “inactive” each time. In addition, the activity, negative = cell killing in assay [1] (setting [14]) was -7.26%; in assay [1] (setting [8]) it was -2.34%; in assay [1] (setting [15]), -17.3%.
Regarding `CC(C)C(Br)C(=O)NC(N)=O` (stereo not given), the Potency entry in assay [2] and in assay [3] was “inactive” each time. Also, the activity, negative = cell killing is -3.2% in assay [1] (setting [14]), -12.7% in assay [1] (setting [8]) and -8.61% in assay [1] (setting [15]).
In the case of `Oc1ccc([C@H]2CNCc3c2ccc(O)c3O)cc1O`, the Potency result in assay [2] and in assay [3] was “inactive” throughout. Moreover, the activity, negative = cell killing in assay [1] (setting [14]) was -19.9%; in assay [1] (setting [8]), -11.1%; in assay [1] (setting [15]), -27.2%.

The values above are taken from PubChem BioAssay (NCATS).
